Data published in PubChem BioAssay AID1085 (Emory University Molecular Libraries Screening Center, 2008).
Out of some 220,000 compounds screened, about 930 (0.42%) were called active. Cut-off read from the data, not from the text of the source: active = inhibition above about 50%; inactive = the rest. This excerpt belongs to a sample that is enriched for actives.

What follows are compounds tested against Glycoprotein 42 (Epstein-Barr virus (strain AG876)) (UniProt Q1HVG2) (assay: EBV glycoprotein 42 binding blockers – biochemical, uHTS, fluorescence polarization, primary screen (AID 1085)). Conditions: Fluorescence polarization binding assay, mP read-out; stronger effect = higher value; tested at 21.74 µM.
Sequence of Glycoprotein 42 (Epstein-Barr virus (strain AG876)) (Q1HVG2 whole entry, looked up): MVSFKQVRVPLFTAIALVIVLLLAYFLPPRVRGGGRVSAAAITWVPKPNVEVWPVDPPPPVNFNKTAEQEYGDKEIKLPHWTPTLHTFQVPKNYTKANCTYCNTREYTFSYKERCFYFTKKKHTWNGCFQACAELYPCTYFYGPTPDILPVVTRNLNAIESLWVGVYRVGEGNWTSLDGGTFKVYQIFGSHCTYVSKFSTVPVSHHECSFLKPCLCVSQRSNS

inhibition, active:
O=C(C1=C(O)C(=O)N(c2ncccn2)C1c1cccs1)c1ccco1 (centres undefined) 65.7%, COc1ncnc2c1N=C1CC(C)(C)CC(N)=C1S2 81.4%, COCCOC(=O)c1sc(=S)n(CCOC)c1N 85.3%, COC(=O)C[n+]1cccc2ccccc21 128%, Oc1c(Cl)cc(Cl)c(Cl)c1Cc1c(O)c(Cl)cc(Cl)c1Cl 59.7%, Cc1ccc(-c2nc(SCC(=O)Nc3ccccc3OC(F)F)c3c(C)c(C(=O)O)sc3n2)cc1 92.6%, Cc1cccn2c(=O)c(/C=C3\SC(=S)N(CC(C)C)C3=O)c(NCCCOC(C)C)nc12 137%, COc1cc(N2CCCC2)c(OC)cc1/C=C(/C#N)c1cccc(Br)c1 112%, NC(=O)c1sc2nc3c(c(-c4ccccc4)c2c1N)CCC3 68.4%, Cc1nn(C)cc1N1C(=O)c2cccc3c(N)ccc(c23)C1=O 149%, Cc1cccc(N=Nc2c(O)[nH]c3ccc(F)cc23)c1 51.7%, Nc1ccc2nc3c(=O)[nH]c(=S)[nH]c3nc2c1 158%, O=C(COc1ccc(/C=N/NC(=O)c2ccc(O)cc2)cc1)Nc1ccc([N+](=O)[O-])cc1 77.5%, O=C1c2ccccc2-c2ncnc3c(N4CCOCC4)cc(N4CCOCC4)c1c23 51.8%, O=C1c2cccc3c([N+](=O)[O-])ccc(c23)C(=O)N1CC1CCCO1 (centres undefined) 64.2%

inhibition, inactive:
Cc1cc(SCC(=O)NCCN2C(=O)CSC2=O)nc2ccccc12 -6.4%, CN1CCN(CCCCOc2ccccc2-c2ccccc2)CC1 -24.1%, COc1cccc(C(=O)Nc2ccc(N3CCCC3)cc2)c1 -3.03%, CCn1c(COc2ccccc2)nnc1SCC(=O)NCc1ccco1 2.39%, N#Cc1cccc(Nc2c3c(nc4ccccc24)CCCC3)c1 5.27%, CC(C)Oc1ccc(Oc2ccc(C(F)(F)F)cn2)cc1 6.36%, CCN(CC)c1ccc2c(Nc3ccccc3)c(C=O)c(=O)oc2c1 -27.9%, Cc1cnc(C(=O)OCC(=O)NCCCc2ccccc2)cn1 -8.79%, CCOC(=O)N1CC=C2C(C#N)=C(N)C(C#N)(C#N)[C@H](c3cccs3)[C@H]2C1 6.62%, COc1ccc(C2CC(c3ccc(C)cc3)Nc3nc(N)nn32)cc1 (centres undefined) -6.12%, CC(=O)Nc1ccc(NC(=O)c2sc3nc4c(c(-c5ccc(C)cc5)c3c2N)CCC4)cc1 -13.2%, O=C(N/N=C/c1ccc([N+](=O)[O-])cc1)c1c[nH]c2ccccc12 -12.7%, Cc1cc(C)n2nc(C(=O)N3CCN(Cc4ccc5c(c4)OCO5)CC3)nc2n1 -5.29%, CCCCCCCCc1c(O)nc(-n2[nH]c(C)c(CCO)c2=O)[nH]c1=O -21.7%, CC(=O)c1ccccc1NC(=O)CC1(CC(=O)O)CCCCC1 -14.7%, COc1ccc(/C=N/n2c(C)cc(C)cc2=O)cc1 1.02%, CC(=O)Nc1ccc(NS(=O)(=O)c2cc(C)sc2C)cc1 15.2%, COCCn1c(Cc2cccn2C)nnc1SCC(=O)Nc1nccs1 0.89%, COc1ccc(Cc2n[nH]c(=S)n2NC(=O)Nc2ccc(C)cc2)cc1 -9.72%, CN1CCN(CCNC(=O)Nc2ccc([N+](=O)[O-])cc2)CC1 -6.33%, CCN(CC(=O)Nc1ccc(S(=O)(=O)N2CCCC2)cc1)CC(=O)Nc1cccc(OC)c1 -7.32%, O=C(C1=C(O)C(=O)N(CCOCCO)C1c1ccccn1)c1cccs1 (centres undefined) -10.3%, CN1CCc2nc(SC(C(=O)O)c3ccccc3)c(C#N)c(-c3cccs3)c2C1 (centres undefined) 6.93%, CCOC(=O)C(C)n1nc(-c2ccccc2)c2ccccc2c1=O (centres undefined) -6.93%, Cc1cc(-c2nc(C)c(-c3nnc(SCC(=O)Nc4ccccc4)n3C)s2)no1 -5.93%, NC1=NC(=O)C2(COC(c3ccccc3Cl)OC2)S1 (centres undefined) -11.7%, CCN(CC)S(=O)(=O)c1ccc(N2CCOCC2)c(NC(=O)C2COc3ccccc3O2)c1 (centres undefined) -2.58%, CC(=O)c1ccc(-c2ccc(Cn3c(C)nc4cc(N)c(C)nc43)cc2)cc1 2.98%, O=C(NC1CC1)C1=C[C@H](c2c[nH]c3ccccc23)C[C@H](OCc2ccc(CO)cc2)O1 -3.29%, CCOC(=O)C1=C(c2ccccc2)N=C2SCC(=O)N2C1c1ccc(O)c(OC)c1 (centres undefined) -7.62%, Cc1ccccc1N1C(=O)C(Oc2ccc(Cl)cc2)C1CNCC1CCCO1 (centres undefined) -2.06%, CSc1cc(C)n(-c2ccccc2C)c(=S)c1C(C)=O -23.5%, O=C(Oc1c(-c2ccco2)oc2ccccc2c1=O)c1cccnc1 -4.14%, CCOc1ccc(N2CC(C(=O)N/N=C/c3sccc3C)CC2=O)cc1 (centres undefined) -24%, COc1cc(C(CCN2CCN(c3ccccc3)CC2)c2c(OC)cc(OC)c3ccc(=O)oc23)cc(OC)c1OC (centres undefined) -16.3%, O=C(Nc1nnc(Cc2ccc(Cl)cc2)s1)c1ccncc1 0.5%, O=C(NCc1ccccn1)c1ccc2nc(-c3ccco3)c(-c3ccco3)nc2c1 33.5%, O=C(N/N=C/c1ccc(OCc2ccccc2)cc1)c1ccc(O)cc1 -4.07%, CCCC[C@@H]1CN=C(N)N1CCc1cc(C(F)(F)F)cc(C(F)(F)F)c1 -11.3%, C[C@@H](NC(=O)OC(C)(C)C)c1nnc(S(=O)(=O)Cc2ccccc2)o1 0.97%, O=C(Nc1ccc(Cl)cc1)C1c2cccc[n+]2CC(=O)N1Cc1ccc2c(c1)OCO2 (centres undefined) -27%, COc1ccc(-c2nc(CS(=O)CC(=O)NCc3cccnc3)c(C)o2)cc1OC (centres undefined) -12.1%, C=CCNc1cnn(-c2ccc(C)cc2)c(=O)c1Cl 15.2%, COc1ccc(NC(=O)COc2ccc(C(=O)OCC(=O)N(C)C3CCS(=O)(=O)C3)cc2OC)cc1 (centres undefined) -11.6%, COC(=O)C1=C(C)Nc2ncnn2C1c1ccco1 (centres undefined) 6.95%, Cc1cs/c(=N\N=C\c2ccc(O)cc2)n1Cc1ccco1 8.07%, CCOC(=O)Nc1ccccc1N1C(=O)c2ccccc2C1=O -16.9%, Cc1cccc(NC(=O)c2sc3nc4c(c(-c5ccco5)c3c2N)CCC4)c1 -22.7%, O=C(Cc1ccc(Br)cc1)N1CCN(c2ccccn2)CC1 4.9%, CC(C)CCN1CCN(C/C=C/c2ccco2)CC1CCO (centres undefined) 0.69%, Cc1nn(-c2cc(Cl)ccc2N)c(=O)c2ccccc12 -22.9%, O=c1c2cc3c(=O)n(CC4CCCO4)c(=O)c3cc2c(=O)n1CC1CCCO1 (centres undefined) -9.61%, O=C(c1[nH]ncc1-c1ccc(Cl)cc1)C1CO1 (centres undefined) -0.17%, Cn1c(=O)c(=O)n(C)c2cc(S(=O)(=O)NCCN3CCN(c4ccccc4F)CC3)ccc21 -5.54%, COc1ccc(-n2cnnc2SCC(=O)Nc2cccc([N+](=O)[O-])c2)cc1 6.38%, CCOC(=O)/C(C#N)=C/c1ccc(N2CCCCC2)cc1 -25.7%, CN(c1ccccc1)S(=O)(=O)c1cccc(NC(=O)Cc2c(F)cccc2Cl)c1 13.1%, COc1ccc(N2CCN(C(=O)/C(C#N)=C/c3ccccc3)CC2)cc1 -19%, O=S(=O)(c1ccc(F)cc1)N1CCN(C(=S)NC2CCCC2)CC1 -9.24%, CCOc1ccc2nc(NCCNS(=O)(=O)c3ccccc3)c(C#N)cc2c1 -8.9%, CCc1nnc(NC(=O)Cc2cccs2)s1 15.8%, O=C(C1=C(O)C(=O)N(Cc2ccccc2)C1c1ccco1)c1ccco1 (centres undefined) -8.71%, Oc1[nH]c2ccc(Br)cc2c1N=Nc1nn[nH]n1 -11.8%, COc1ccc(-c2nc(CS(=O)CC(=O)N3CCc4ccccc4C3)c(C)o2)cc1 (centres undefined) -1.18%, COc1cc(/C=C(\C#N)c2nc3c(s2)CC(C)CC3)ccc1O (centres undefined) -29.5%, CCCNc1c(N)c(=O)c1=O 2.64%, O=C(CCCCCN1C(=O)c2cccc3cccc(c23)C1=O)NCc1ccco1 -16.7%, C=CCn1c(SCC(=O)Nc2nc3ccccc3s2)nnc1-c1ccccc1O -0.36%, CC(C)(C)NC(=O)CSC(=Nc1ccccc1F)NC#N 4.3%, CCOC(=O)C1=C(N)N(c2ccc(C)cc2)C2=C(C(=O)CCC2)C1c1cccs1 (centres undefined) -16.1%, Cc1ccc(C(=O)COC(=O)CCCC(=O)NC2CCCCC2)cc1[N+](=O)[O-] 4.86%, O=C(COc1ccc(-c2ccccc2)cc1)NN=C1CCCC1 -13.3%, COc1ccc(/C=N/NC(=O)CNC(=O)c2ccc(S(=O)(=O)N3CCCC3)cc2)c(OC)c1 -7.62%, O=c1cc(CO)oc(C(Nc2cccc([N+](=O)[O-])c2)c2ccccn2)c1O (centres undefined) -4.92%, CNC(=O)c1ccsc1NC(=O)c1ccc(S(=O)(=O)N2CCc3ccccc32)cc1 0.14%, COc1ccc(C2=CC(c3cccc(OC)c3)n3nnnc3N2)cc1 (centres undefined) -13.3%, Cc1cc(C(=O)N/N=C/c2ccc(N3CCOCC3)cc2)c(C)o1 -16.3%, COc1ccccc1NC(=O)C[n+]1ccccc1 -3.15%, Cc1ccc(-c2nnc(SCC(=O)N/N=C/c3cccs3)n2-c2ccc(C)cc2)cc1 -4.61%
